TEAD-YAP inh: TEAD-YAP interaction inhibition. HEK-TIYL cells, TEAD-Gal4/YAP UAS-luciferase luminescence. inhibition, % at 9.12 µM. 1.4% of 640,000 active. AID 1259422; in the data active means inhibition above about 32%;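 further: 0% = median of test compound wells and 100% = reference inhibitor wells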
GPR151 activ: activators of human GPR151. PathHunter beta-arrestin GPR151 cells, luminescence. activation, % at 11.2 µM. 1% of 650,000 active; in the data active means activation above about 4.9%;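 further: 0% = median of compound wells and 100% = cells with positive control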
Target sequence (Q8TDV0 whole entry, looked up): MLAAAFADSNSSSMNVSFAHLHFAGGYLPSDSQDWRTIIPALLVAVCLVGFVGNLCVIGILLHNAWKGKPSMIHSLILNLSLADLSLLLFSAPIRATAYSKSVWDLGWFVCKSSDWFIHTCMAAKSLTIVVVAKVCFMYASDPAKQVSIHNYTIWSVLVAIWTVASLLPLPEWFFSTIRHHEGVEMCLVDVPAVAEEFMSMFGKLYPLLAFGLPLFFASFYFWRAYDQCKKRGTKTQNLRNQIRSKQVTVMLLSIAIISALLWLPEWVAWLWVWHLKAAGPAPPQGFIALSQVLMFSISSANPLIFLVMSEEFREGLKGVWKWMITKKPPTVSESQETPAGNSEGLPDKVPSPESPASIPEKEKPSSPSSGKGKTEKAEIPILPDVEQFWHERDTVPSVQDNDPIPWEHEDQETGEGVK
MITF primary: inhibitors of human MITF; O75030; AlphaScreen MITF homodimerization, bead proximity signal; inhibition, % at 2.6 µM; 0.91% of 650,000 active; AID 1259374; in the data active means inhibition above about 50%;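 further: 0% = vehicle wells with protein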
FBW7 act: human FBW7 E3 ligase activation, primary screen; Q969H0; AID 1259310; AlphaScreen FBW7–phospho-cyclin E peptide binding, activator screen; 0.13% of 650,000 active; normalized activity (activation), % at 26.1 µM; in the data active means normalized activity above about 1.9%;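 further: purified mutant Fbw7 with reduced substrate affinity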
MITF inh conf: confirmation of human MITF inhibitors | shares compounds with MITF primary | AlphaScreen MITF homodimerization, biotin/His-MITF beads | inhibition, % at 2.6 µM | 16% of 4,700 active | AID 1259372;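 active means inhibition above a cutoff derived from the DMSO control wells, cut at about 28% in these data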;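 further: 0% = MITF dimer wells with DMSO only; inhibitors lower the bead chemiluminescence by keeping MITF from dimerizing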
AS interf DR: optically interferes with AlphaScreen signal in dose response. shares compounds with MITF primary. AlphaScreen optical interference counterscreen, cell-free. IC50, µM. 6% of 480 active. AID 1259373; call rule not given here
AS interf ctr: AlphaScreen optical interference, counter-screen | shares compounds with MITF primary | inhibition, % at 2.6 µM | AID 1259376 | 7.6% of 4,700 active | LysRS AlphaScreen counterscreen, signal interference, triplicate;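 active means inhibition above a cutoff derived from the DMSO control wells, cut at about 30% in these data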
Numbers without * were called inactive; / = no result given. An excerpt weighted towards active compounds, which were near 3.5% of everything screened.

SMILES	TEAD-YAP inh	GPR151 activ	MITF primary	FBW7 act	MITF inh conf	AS interf ctr	others
O=C(c1ccc(S(=O)(=O)c2ccc(F)cc2)c([N+](=O)[O-])c1)N1CCC2(CC1)OCCO2	4	0	2	0	/	/
O=[N+]([O-])c1ccc(CN2CCN(Cc3cccnc3)CC2)cc1	-4	-1	64*	0	-21	2
O=C(CN(C(=O)c1csnn1)c1cccc(Cl)c1)NCc1ccccc1	3	1	-4	0	/	/
CC(C)c1ccccc1OCCCN1CCOCC1	8	4	9	0	/	/
CC(C)[C@H]1NC(=O)[C@H]2CN(C(=O)NCc3ccccc3)CCN2C1=O	6	-1	70*	0	68*	-3	AS interf DR=>6.5
O=C(CN1CCN(Cc2nc(-c3cccs3)cs2)CC1)N1CCc2ccccc21	-4	-1	58*	0	-8	2
Cc1c(NC(=O)C(C)OC(=O)c2cc3c(s2)CCC3)c(=O)n(-c2ccccc2)n1C (stereo not given)	8	-1	80*	0	80*	10	AS interf DR=>6.7
Cc1cc(NC(=O)COCc2cc(-c3ccco3)on2)no1	-7	0	-2	0	/	/
O=C(Nc1ccc(-c2ccc(Cl)cc2)cc1)c1sc2ccccc2c1Cl	0	0	1	0	/	/
CN=c1nc(-c2ccccc2)n(-c2ccccc2)s1	-7	0	2	0	/	/
O=C1CCC(CCC(=O)N2CCCC(C(=O)c3cccnc3)C2)(Cc2ccco2)N1 (stereo not given)	11	0	10	0	/	/
O=C(/C=C/c1cccc(I)c1)Oc1cccnc1	-7	2	-25	0	/	/
CCOC(=O)c1cnc(-n2[nH]c(C)cc2=O)[nH]c1=O	3	3	84*	0	98*	96*
Nc1ccc(-c2nc3ccccc3s2)cc1N	29	-7	-8	0	/	/
COc1ccccc1NC(=O)NC1(C(=O)NCc2cccnc2)CCCCC1	3	-1	5	0	/	/
O=S(=O)(Nc1ccc2cn[nH]c2c1)c1ccc2ccccc2c1	4	1	1	0	/	/
COc1ccc(-c2csc(NS(=O)(=O)c3ccc(F)cc3F)n2)cc1	-24	-1	4	0	/	/
Cc1ccc(-c2cc(C(=O)NN)[nH]n2)cc1	-4	-1	15	0	/	/
CC1CN(CC(=O)N(C)CC2CCCCO2)Cc2cc(Cl)ccc2O1 (stereo not given)	5	2	55*	0	-4	-1
O=C(/C=C/c1ccco1)NCCCCCCNC(=O)/C=C/c1ccco1	-28	0	55*	0	69*	7	AS interf DR=>6.5
CN(C)CC(C)(C)CNCC(O)COCc1ccc2c(c1)OCO2 (stereo not given)	2	0	57*	0	9	13
COc1ccc(/C=C2\N=C(c3ccccc3I)OC2=O)cc1	4	1	0	0	/	/
Cc1ccc(S(=O)(=O)Nc2ccccc2C(=O)Nc2ccc(-c3nc4ccc(C)cc4s3)cc2)cc1	-3	-1	5	1	/	/
N/C(=N\S(=O)(=O)c1ccc(Cl)cc1)c1ccccc1	8	3	11	0	/	/
O=[N+]([O-])c1cccc(S(=O)(=O)N2CCc3ccccc3C2)c1	1	1	0	0	/	/
SMILES	TEAD-YAP inh	GPR151 activ	MITF primary	FBW7 act	MITF inh conf	AS interf ctr	others
O=C(NNC(=S)NCc1ccc(Cl)cc1)c1ccccn1	1	4	112*	-1	102*	100*
C#CCNCC(O)COc1ccc(OCC)cc1 (stereo not given)	-21	-1	66*	0	3	7
CCCC1CCC(C2CCC(=O)CC2)CC1 (stereo not given)	-5	3	53*	0	14	13
CCOC(=O)C1=C(O)CSC1=NC(=O)c1ccc(OC)cc1	-3	0	52*	0	-17	-1
COc1cccc(Nc2cc(N3CCCC3)c3noc4c3c2C(=O)c2ccccc2-4)c1	4	0	14	0	/	/
OC(CNCCNc1cccc2ccccc12)COCc1ccc(Cl)cc1 (stereo not given)	-2	-1	53*	0	-5	1
CCOC(=O)c1sc2nc(SCC(=O)NCc3ccccc3Cl)n(CCc3ccccc3)c(=O)c2c1C	2	3	-3	0	/	/
